Data as given in PubChem BioAssay AID1159506 (National Center for Advancing Translational Sciences (NCATS), 2015).
The full ranking holds about 59,000 sequences; the median of the read-out is about -0.00055, and the lowest 2% start at about -2. Shown is part of a subset that was picked to be rich in the lowest values.

Assay: Identification of proteins required for the processing of the EWS-FLI1 nascent transcript;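 also: robust z of luciferase light less the median z of siRNAs with the same seed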
Details: TC32 Ewing sarcoma NR0B1-luc vs CMV-luc (EWS-FLI1 target promoter against control promoter), 48 h; screened at 20 nM (by protocol)
Outline: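 Readout: OneGlo luminescence, 48 h post-transfection, TC32-NR0B1-luc vs TC32-CMV-luc in parallel. siRNA 20 nM final, RNAiMax lipid, 600 cells/well; z-score-MAD transformed, then seed-adjusted.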

Sequence	seed-corrected z-score
UGAGGUUAAAGAAGGUGAC against HRH3	-0.214
AUUACUUCGAGACUUGCUG against LCLAT1	-0.482
UCUUGUCGAAAAGCUCACC against KIAA1161	0.789
UGACUAUGAUGUUGAAUCC against OR8A1	-1.35
UGUUAAACUGCUAAGGAUG against RPRD2	-0.294
UAGUCAACAAUGUCACAUC against ELOVL7	-0.576
UUAGAUCCAUGCUAUAAGC against PMS2P12	-0.142
UCUUAGUUUCCAACGAUCC against SZT2	-0.791
UGGUCUAAGGCUUUGAUGC against KLK2	-0.348
AUAUUUGCAACCUGCAUUC against SPG7	-0.324
UCUGGAUCGAGGAAGCGAG against GNLY	-2.28
UCGCUAUCCAUAUCAGAGG against GOLGA4	1.24
UGAAGUUAAUGGGCCCUGG against MYL12BP2	0.711
UGUCGUACCAGUCGGACCA against TAC1	-2.02
UCGGUGUAAGGUGUCCAUG against POU2AF1	-0.0736
UAUGGAACUGUAUAUAGGA against EVA1C	0.1
UUCCGAGAUAUGGAGGUAC against KIAA0368	0.95
UCCUGCUUCAUAUCUUCUG against C19orf66	-3.54
UAAGGGUCCUUCCAUGGCC against PVRIG	0.201
UUCUUGACGUGCUUCAUUC against SCO1	-0.488
UUAACAACUUUAGUCCUGC against EFHC1	0.0527
UUGGAAACUACAGAUGAGA against WDR82	-2.39

Sequence	seed-corrected z-score
AAAGUCCCAAGUGCUAAGA against FAM180B	2.95
UCAAUUAUUCCUCUCCGUC against HEY1	-0.248
UCUUUGAGAAUGUCAAGCU against TIMM44	0.11
UUAGUUCCAUUUCCUACUC against TEX38	-0.404
UGAAAUGCUAAUGCGUGGG against RBM33	0.224
UCAGGAUCUGUGGAUACUG against COPB2	-2.55
UAUCGUAAAAUCACAUGAG against AMFR	0.503
UCUACCAACAGCAAGAUAC against PLEKHG4B	-0.565
AUGGUUCAAACAUAGGAUG against WNK1	-2.09
AACUUUUCACUGGUGACCC against C7orf55	-0.00837
AUAGUCAGCUGUGCUCUGC against FLJ16423	-0.343
UGCAUUUGAAGACUCACUC against HMG20A	0.87
UCGUUGUAUACUUUGGUGC against PRKAR2B	-0.139
AACCAGUUAGAUUAUACGC against ATRNL1	-0.225
UUUCGUCUCAGCACUGCAC against ANKMY1	0.0118
UUGAAGACCACGUACAUGG against SLC35D3	-0.373
UCAGGGUCCAUUGUCACCA against IGSF23	-0.567
AAUGAGAUAAUGUUGGUCA against SNX29P1	-1.77
UACGUUCUGAAUCAAGAAG against DENND5A	-0.28
UUGAUGUACAGAUACCAGG against BTBD18	-2.42
UAUUUGCGAAGUCAUGAGG against COPB1	-3.25
UGAGUUCCAGGUCUUAUGC against DEFB110	-0.42

Sequence	seed-corrected z-score
UCUCUGACAAGUGUGAAGC against DKK1	-0.0537
UUUGCAUCCCUCGCACUUG against MT3	0.331
AUUCGGAUUUGGGUCGUGC against PCDHGB2	0.36
UCUCUGCUAACGAUAACUC against PIWIL1	-0.0232
UCUAAUCCAAGUUCUACUG against AKAP5	-0.304
UCCAUUUCAGGAGCUACGC against OTULIN	-2.32
UCAAUGACAGCUAAUAGCC against ARL13A	-1.36
UUGACAAAAGUGAGGAUCG against LGALS14	0.5
UAGGUCUUAGGAGUCAUCU against RPL9P25	-2.06
UGGUGGUCCACCUUGUUAG against F13A1	-1.25
UCUGGUUAUCAGAAAACCC against PCNP	0.114
UGCUUGCGAACAAACAGCC against SCD5	0.624
ACACGGGCAAUGGAUUUCC against RPL35	-0.426
UACAGCUCCGAAAAACUCC against SIPA1	-1.18
UGAUGCACCAUCACAGUCU against SUSD6	0.212
UAAGCACACACAAUGGUAC against DLK2	0.0903
UUCCAUAAAGAGUUCUGCC against ZNF280C	0.576
UUUGGUCCAAAUUCACUCC against C2orf76	-2.66
UGGAUAAUCAGGAUGGUCC against AKR1C4	-0.343
UAUUCUAUUGGGUCACUGG against DYDC2	0.409
UAACGAAUAAUUUCUGCUC against HPGDS	-0.285
AAGCUUUUCGUAGUCCUCA against NMRAL1	0.164

Sequence	seed-corrected z-score
UGCUUGACAACUGGCCACC against RPL18AP4	-0.411
UUCUUUAGACUGUCCAGCG against KLHL6	-2.04
AAACCUAAGAAUACAAGUU against SAR1A	0.849
UGCACGAUCCGUUUGCUUC against RNASE11	-0.108
UUCUCUAGGAUGGAAAACC against LOC728752	0.253
UUCUUGACUGCUGGUAUAG against C3orf30	-0.465
UUUGCGAUGUUCCUCUUCC against GOLIM4	0.684
UUCUUCAUCAGCUUAACCG against C1QTNF4	-0.00119
UAAGCAUAUAUUCCCGUAC against CDC7	0.52
AUUUAUUCCGGACACGUGG against GLI4	-2.01
UGAGUUGAAGGUCUGCCCG against MPND	-0.48
UUCUGGAGUAGCAAGCUAC against POLR2D	-2.24
UUCCAGCCCAUGAGAACCC against DKK2	0.436
UUCAUUAUUAUCUCAGGAG against RFC3	-1.02
AUAUCUACGAUCUAUAUCU against LOC645553	0.695
UUUGUUGAAGGUUUCACUG against ZMYND15	1.4
CACCAGGAUGGUUUGGUUG against BRICD5	1.06
ACCAGUAUAACCCAGAGUC against FCGR1A	0.036
UUAAUUCUCGGAUGUGCUC against ANXA11	0.143
UUCAGCAUAAAGACUGAUC against VPS41	-0.683
AUCUUGGACAGUAUCAGCC against IQCF1	-2.36
UUGAAUUCAUUGCAUGUCC against CTSZ	0.0627

Sequence	seed-corrected z-score
AGUUGUCCAAUGCAGAUGU against ZDHHC24	-0.264
UCACAGAGCAGAUGGGUUC against PTPN7	-0.424
UAAGACUCAAAGUUCCCAG against LOC642502	-0.393
UACUGUUCCACUAGCUUCG against SF3A1	-1.91
UAACUUACUGAGAAUCGGC against LCP2	-1.05
AAGUUGUCAAACAAGCCCU against CHTF18	-3
UUCUGCUUCAUGUUGAGCC against RECQL4	-0.111
UCAGGAUCAUGAGUAGGCG against DEPDC5	1.12
AUUUCCUUGAUUGUCAUCC against SERPINB7	-2.22
AGGUGGAAGAGAAAUAUCU against OR4D11	-0.264
AUAGGCUUCGUUAAUGAGC against YJEFN3	1.04
UCAUUCACUAUCACUUGUC against ZNF35	-1.13
UAUUGUCAAAUGAAGGUGG against TREML1	0.93
UUCUCGAUCAUCCUGAUCU against BGN	-3
UCUCUAAACAGGUCCCAAG against PDX1	0.0859
AUCGAUAUAAACUGCUUCC against PDE1A	-2.44
AUAGGUUUCAGAGAGGUGU against CA1	0.901
UUUACGAAGUUUUUGAUAG against EML1	-0.287
UUUUGUUGUGAGCUGAUGC against SF3B4	-3
UUCUCAUCAAGCUGUCUCC against SH3RF2	0.136
AAGCAUGUUGGUAACCUCG against PLA2G3	-2.04
UCAAGCUUCACUUUCUUCC against DNAJC17	1.06

Sequence	seed-corrected z-score
UACUCUGUUAGGAAGACCG against TECR	0.271
AGAGAUCCCGUGUAUGACC against SLC30A2	-0.311
UAAGUUGUGAUGAUAGGUU against ZNF98	-0.0973
AUUGGAGAGAGGUUCAUUC against YWHAH	-0.058
UGACCAUCCAGAAGUAGUU against SPHK1	-0.911
AAUACCUCAACAUUGAUCC against LILRA6	0.22
AAUGAUCACAUCGAUAGUG against SGMS2	-2.21
UUAUUUAUGUAGUUCAGGA against IZUMO4	-1.87
AUCCGUACGCCUCCGAUUC against PCSK4	-0.594
AAUGGUAGUAGCGGAAUCG against SLC12A6	-1.16
UUAGAGCUACUGAACUGCC against DHX58	0.739
UCGAAGUUUACUGCGGUCC against HINFP	-2.19
UGAGUUUCAGGUUCUCCGG against CAB39L	-2.64
UCUGUCUCCGCUUGGAGUG against FOS	0.622
UUGAGUGCAAAGGCUUGUC against SLC25A12	1.4
UUACGGAUCAUGUGGUCUU against SCNN1B	0.029
AGCUGGAUCAUUUCUACAG against PKDCC	-2.45
UACUACACUAUUCUUCAGG against TADA1	-0.3
UGCCGUCUUACUCUUUGCG against C19orf53	-0.415
UUAUCGUCAUGGUAAACAC against GXYLT1	0.378
ACAGUAAUCCAUAUGGAGG against GPR139	0.177
AUGGGAGUCACAACAGUGU against OR10A5	-9.99
